Screens as filed in PubChem BioAssay.
Rows were chosen to be rich in hits. Some 4.6% of all compounds tested hit in one or more screens of this group.
D1 potentiator: enhances dopamine response at the human D1 receptor; P21728; HEK293 TREx D1 cells, calcium flux, dopamine EC20 potentiation; potentiation, % at 10 µM; hit rate 0.036% among 360,000; AID 504651; in the data active means potentiation above about 30%; further: 0% is about no effect
D1 agonist: agonists of human D1 dopamine receptor | HEK293 T-REx D1 cells, calcium flux, agonist mode | activation, % at 2 µM | hit rate 1% among 360,000; further: 0% is about no effect
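Agonism was scored from calcium flux recorded over 180 s (1 read/s) after pintool compound addition, following a 10-cycle baseline. Cells were inducible force-coupled HEK293 TREx D1, plated overnight at 30 C and loaded with no-wash calcium dye.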
TRHR agonist: activates the human TRH receptor; P34981; TRHR cells, calcium flux fluo-8, FDSS agonist mode; activation, % at 2 µM; hit rate 0.18% among 360,000; further: 0% is about no effect
Target sequence (P34981 whole entry, looked up): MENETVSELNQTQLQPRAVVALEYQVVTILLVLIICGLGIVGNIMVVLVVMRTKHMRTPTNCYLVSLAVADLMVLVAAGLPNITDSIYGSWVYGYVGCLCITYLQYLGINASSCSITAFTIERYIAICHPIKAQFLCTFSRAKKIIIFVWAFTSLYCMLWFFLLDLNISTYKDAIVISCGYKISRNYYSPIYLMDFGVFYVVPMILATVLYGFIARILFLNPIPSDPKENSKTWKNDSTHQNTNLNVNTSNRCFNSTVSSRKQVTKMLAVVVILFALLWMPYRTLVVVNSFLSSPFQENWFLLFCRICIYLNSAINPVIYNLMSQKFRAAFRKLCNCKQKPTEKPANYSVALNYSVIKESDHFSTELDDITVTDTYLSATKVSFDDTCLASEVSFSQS
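Fluo-8-loaded TRHR cells; 10 s baseline, compound added, kinetic Ca2+ fluorescence read 1/s, agonist mode.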
TRHR PAM: allosteric enhancers of human TRH receptor; P34981; TRHR cells, fluo-8 calcium fluorescence, EC20 TRH enhancement; enhancement, % at 2 µM; hit rate 0.66% among 360,000; in the data active means enhancement above about 30%; further: 0% is about no effect
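TRHR-expressing cells loaded with fluo-8 calcium dye were read kinetically (ex 480/em 530) during compound addition, then stimulated with an EC20 of TRH (10 nM final). Enhancement of the Gq-mediated intracellular calcium response was scored.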
D1 antagonist: antagonists of human D1 dopamine receptor | P21728 | HEK293 TREx D1 cells, calcium flux, dopamine EC80; active compounds read low | activity change, negative = inhibition, % at 10 µM | hit rate 3.2% among 360,000 | AID 504652; in the data active means activity change below about -30%; further: on the % scale 0 is the no-effect control and ±100 the full control effect
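Allosteric or orthosteric antagonism assessed as attenuation of the calcium response to EC80 dopamine, added 180 s after compound, in induced HEK293 Trex D1 cells loaded with no-wash calcium dye.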
An asterisk follows results filed as active; ! = not confirmed by another sample. Unless noted, no stated cut-off is given here; in the data, active means activation above about 30%; inactive means the rest.

For O=C(CSC1=Nc2ccccc2N=C(c2ccc(F)cc2)C1)NCc1ccccc1Cl the results were D1 potentiator -2.6, D1 agonist 8.2, TRHR agonist 0.7, TRHR PAM 0.0 and D1 antagonist 1.0.
Screening O=C(CNC(=O)C1CCCC1)OC(C(=O)Nc1cc(C(F)(F)F)ccc1Cl)c1ccccc1 (configuration not stated) returned D1 potentiator 2.2, D1 agonist 9.9, TRHR agonist -1.1, TRHR PAM -0.1 and D1 antagonist 6.8.
Screening COCCC1CCCCN1C(=O)c1cc(COc2cccc(C(C)=O)c2)on1 (configuration not stated) returned D1 potentiator -7.5, D1 agonist 11.5, TRHR agonist 0.4, TRHR PAM -0.2 and D1 antagonist -49.1*.
O=C(CCc1ccccc1)N1CCN(Cc2ccc(F)cc2Cl)CC1 was read as D1 potentiator -2.5, D1 agonist 2.4, TRHR agonist -0.7, TRHR PAM 1.5 and D1 antagonist 11.1.
For COc1ccc(C2C3C(=O)N(N(C)c4ncc(C(F)(F)F)cc4Cl)C(=O)C3ON2C)cc1 (configuration not stated) the results were D1 potentiator -2.5, D1 agonist 5.1, TRHR agonist 0.3, TRHR PAM 1.8 and D1 antagonist -30.8*.
Screening Cc1ccc(/C=N/NC(=O)c2nnn(-c3nonc3N)c2-c2ccccc2)o1 returned D1 potentiator -4.2, D1 agonist 34.4*, TRHR agonist -0.2, TRHR PAM 5.2 and D1 antagonist -14.6.
For CC(C)C[C@H]1CN=C(Nc2ccccc2)N1CC1CCCCCC1 the results were D1 potentiator -4.0, D1 agonist 29.4, TRHR agonist 0.8, TRHR PAM 7.3 and D1 antagonist -31.0*.
`Cn1c(=O)c(C(=O)NNC(=O)c2cccc(Cl)c2)c(O)c2ccccc21` gave D1 potentiator -1.4, D1 agonist 2.0, TRHR agonist 0.4, TRHR PAM -1.0 and D1 antagonist 0.3.
Screening O=C(CN(Cc1ccccc1Cl)C(=O)c1csnn1)NCc1ccccc1 returned D1 agonist 4.3, TRHR agonist -0.5, TRHR PAM -2.7 and D1 antagonist -12.7.
`Cc1cc(NC(=O)Nc2cccc([N+](=O)[O-])c2)no1` gave D1 potentiator -1.0, D1 agonist 10.0, TRHR agonist 0.3, TRHR PAM -1.9 and D1 antagonist 5.3.
For O=C(Nc1cc(C(F)(F)F)ccc1Cl)C(Sc1nnc(-c2cccs2)o1)c1ccccc1 (configuration not stated) the results were D1 potentiator -6.2, D1 agonist 9.7, TRHR agonist 0.2, TRHR PAM 17.7 and D1 antagonist -44.7*.
COc1ccc(/C=N/NC(=O)CCCOc2ccc(Cl)cc2Cl)cc1 was read as D1 potentiator -6.3, D1 agonist 3.3, TRHR agonist 1.8, TRHR PAM -1.4 and D1 antagonist -31.9*.
Screening CCOc1ccc(S(=O)(=O)N2CCC(C(=O)NCc3ccncc3)CC2)cc1Cl returned D1 potentiator -3.4, D1 agonist 0.4, TRHR agonist -0.5, TRHR PAM -0.3 and D1 antagonist -5.9.
`O=C(O)CCN1C(=O)C2C3c4ccccc4C(c4ccccc43)C2C1=O` (configuration not stated) gave D1 potentiator -7.3, D1 agonist 4.6, TRHR agonist 0.5, TRHR PAM 3.5 and D1 antagonist 8.7.
Screening O=C(COC(=O)c1cccc(S(=O)(=O)N2CCN(c3ccccc3)CC2)c1)NCc1ccco1 returned D1 potentiator -5.0, D1 agonist 5.7, TRHR agonist -0.5, TRHR PAM 34.6* and D1 antagonist -14.8.
Screening O=C(NS(=O)(=O)Oc1cccc(Cl)c1Cl)OC[C@@H]1CCCN2CCCCC12 (some centres not stated) returned D1 potentiator -1.2, D1 agonist 2.2, TRHR agonist 0.4, TRHR PAM -2.0 and D1 antagonist 3.0.
For COc1ccc(OCc2cc(C(=O)N(C)Cc3nccn3C)no2)c2ccccc12 the results were D1 potentiator -1.4, D1 agonist 1.5, TRHR agonist -0.8, TRHR PAM -3.5 and D1 antagonist -39.6*.
Screening CCOC(=O)c1ccc2c(c1)N(CC(=O)Nc1ccc(CC)cc1)C(=O)c1ccccc1S2 returned D1 potentiator -1.6, D1 agonist 5.9, TRHR agonist 0.6, TRHR PAM -6.2 and D1 antagonist -14.9.
CCOC(=O)C1CCCN(c2c(C(=O)c3ccccc3)cnc3ccc(F)cc23)C1 (configuration not stated) was read as D1 potentiator 0.8, D1 agonist 2.5, TRHR agonist 0.2, TRHR PAM -4.6 and D1 antagonist 4.4.
`Cc1ccc2c(c1)CC(C)N2S(=O)(=O)c1nnc(NC(=O)C(C)C)s1` (configuration not stated) gave D1 potentiator 0.5, D1 agonist 0.2, TRHR agonist -0.3, TRHR PAM 0.6 and D1 antagonist -9.9.
Screening O=C(NCCC(=O)N1CCN(c2ncccn2)CC1)c1ccccc1 returned D1 potentiator -0.6, D1 agonist 1.4, TRHR agonist 0.2, TRHR PAM -3.9 and D1 antagonist -32.5*.
For COc1ccc(CC(=O)NC2CCS(=O)(=O)C2)cc1 (configuration not stated) the results were D1 potentiator -3.8, D1 agonist 2.6, TRHR agonist 0.9, TRHR PAM 3.1 and D1 antagonist -6.0.
Screening C#Cc1ccc([C@@H]2C=C(C(=O)O)O[C@H](OCc3ccc(CO)cc3)C2)cc1 returned D1 potentiator -5.6, D1 agonist -3.2, TRHR agonist -0.9, TRHR PAM -0.3 and D1 antagonist -39.1*.
For COC(=O)[C@@H](NC(=O)c1ccc(OC2CCN(Cc3ccccn3)CC2)cc1)C(C)C the results were D1 potentiator -1.4, D1 agonist 4.2, TRHR agonist 0.7, TRHR PAM -5.9 and D1 antagonist 1.2.
For CCOc1ccccc1-c1nc(CN(Cc2cnn(C)c2)C(C)C)c(C)o1 the results were D1 potentiator -3.8, D1 agonist 2.3, TRHR agonist -0.4, TRHR PAM 4.5 and D1 antagonist -2.7.
Screening O=C(O)c1cccnc1SCc1cccc(Cl)c1 returned D1 potentiator -12.7, D1 agonist 0.9, TRHR agonist -0.5, TRHR PAM -27.4 and D1 antagonist -39.7*!.
Screening Cc1nc(-c2cccc(NC(=O)c3cccc(S(=O)(=O)N4CCCC4)c3)c2)cs1 returned D1 potentiator 1.2, D1 agonist 1.9, TRHR agonist -0.2, TRHR PAM -0.9 and D1 antagonist -32.1*.
`COc1ccc(C)cc1NS(=O)(=O)c1cc(Br)cc2c1N(C(C)=O)C(C)C2` (configuration not stated) gave D1 potentiator 0.9, D1 agonist -1.4, TRHR agonist 0.1, TRHR PAM -4.4 and D1 antagonist -11.4.
`Cc1ccc(C)c(NC(=O)c2ccc(=O)n(Cc3ccc(F)cc3)c2)c1` gave D1 potentiator -4.1, D1 agonist 1.4, TRHR agonist 0.3, TRHR PAM -1.2 and D1 antagonist 2.8.
`CCCCNC(=O)CCCn1c(=O)c2ccccc2n(Cc2ccccc2C)c1=O` gave D1 potentiator 0.6, D1 agonist -0.8, TRHR agonist -0.8, TRHR PAM 7.0 and D1 antagonist 14.9.
